In test [1] the target is Nuclear receptor coactivator 1 (Homo sapiens) (UniProt Q15788). Kind of test: NCOA1 GAL4-fusion reporter inhibition – cell-based, luminescence, quadruplicate, confirmation (AID 588820;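 active = mean inhibition above 46.68%, the untreated control wells mean plus 3 SD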;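 note: 0% = DMSO wells and 100% = gossypol 36 µM treated wells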). Particulars: HEK293 GAL4-SRC1 luciferase reporter, at 3.6 µM, stronger effect = higher value.
Test [2] in a line: repression of VP16-driven luciferase reporter – cell-based, luminescence, high throughput, counter-screen for SRC1 inhibitor project (AID 588824; in the data active = inhibition above about 25%). The settings on record: cell-based VP16 transactivation luciferase luminescence; at 3.6 µM; stronger effect = higher value.
A short description of test [3]: StAR promoter reporter inhibitors, counter-screen for LRH-1 inverse agonist project, cell-based, luminescence, high throughput (AID 651611; in the data active = inhibition above about 28%). Particulars: StAR promoter luciferase reporter counterscreen, at 3.6 µM, stronger effect = higher value.
For test [4], the target named is Nuclear receptor subfamily 5 group A member 2 (Homo sapiens) (UniProt O00482). As to the kind of experiment: NR5A2 activity suppression in reporter cells – cell-based, luminescence, confirmation (AID 651613; in the data active = inhibition above about 42%;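 note: HEK293T cells co-transfected with LRH-1 and StAR promoter luciferase reporter; 0% = vehicle wells and 100% = parental cells lacking receptor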). Particulars: cell-based LRH-1 luciferase reporter, inverse agonism; at 3.6 µM; stronger effect = higher value.
The target in test [5] is Steroidogenic factor 1 (Homo sapiens) (UniProt Q13285). Kind of test: inverse agonism at SF1 nuclear receptor – cell-based, luminescence, high throughput, counter-screen for LRH-1 inverse agonist project (AID 651614; in the data active = inhibition above about 44%;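 note: cells cotransfected with StAR promoter reporter and SF1 expression vector; 0% = vehicle on cells with receptor and 100% = vehicle on cells lacking receptor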). Particulars: cell-based SF1 luciferase reporter, at 3.6 µM, stronger effect = higher value.
The nature of test [6]: compounds suppressing VP16-driven luciferase signal – cell-based, luminescence, high throughput, counter-screen for LRH-1 inverse agonist project (AID 651615). The settings on record: Gal4-VP16 luciferase reporter cells, at 3.6 µM, stronger effect = higher value.

Values without a mark were called inactive. Active and inactive are the calls of the source. Cut-off read from the data, not from the text of the source, unless noted: active = inhibition above about 33%; inactive = the rest.

Drawing on PubChem BioAssay, this text covers inhibition for 19 molecules.

Steroidogenic factor 1 (Homo sapiens), sequence (Q13285 whole entry, looked up, the tested form may be a part): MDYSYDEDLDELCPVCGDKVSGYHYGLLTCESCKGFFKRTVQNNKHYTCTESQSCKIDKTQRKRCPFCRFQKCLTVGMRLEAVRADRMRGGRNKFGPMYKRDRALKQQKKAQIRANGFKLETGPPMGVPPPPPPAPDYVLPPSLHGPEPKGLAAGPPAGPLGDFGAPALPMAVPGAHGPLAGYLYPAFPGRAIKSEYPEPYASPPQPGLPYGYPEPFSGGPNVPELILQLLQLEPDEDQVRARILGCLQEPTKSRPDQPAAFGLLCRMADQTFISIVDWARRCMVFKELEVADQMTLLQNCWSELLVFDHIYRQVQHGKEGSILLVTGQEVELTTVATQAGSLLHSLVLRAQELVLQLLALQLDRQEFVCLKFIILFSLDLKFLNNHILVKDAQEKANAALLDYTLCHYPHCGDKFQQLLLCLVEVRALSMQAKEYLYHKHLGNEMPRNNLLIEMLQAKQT
Nuclear receptor subfamily 5 group A member 2 (Homo sapiens), sequence (O00482 whole entry, looked up): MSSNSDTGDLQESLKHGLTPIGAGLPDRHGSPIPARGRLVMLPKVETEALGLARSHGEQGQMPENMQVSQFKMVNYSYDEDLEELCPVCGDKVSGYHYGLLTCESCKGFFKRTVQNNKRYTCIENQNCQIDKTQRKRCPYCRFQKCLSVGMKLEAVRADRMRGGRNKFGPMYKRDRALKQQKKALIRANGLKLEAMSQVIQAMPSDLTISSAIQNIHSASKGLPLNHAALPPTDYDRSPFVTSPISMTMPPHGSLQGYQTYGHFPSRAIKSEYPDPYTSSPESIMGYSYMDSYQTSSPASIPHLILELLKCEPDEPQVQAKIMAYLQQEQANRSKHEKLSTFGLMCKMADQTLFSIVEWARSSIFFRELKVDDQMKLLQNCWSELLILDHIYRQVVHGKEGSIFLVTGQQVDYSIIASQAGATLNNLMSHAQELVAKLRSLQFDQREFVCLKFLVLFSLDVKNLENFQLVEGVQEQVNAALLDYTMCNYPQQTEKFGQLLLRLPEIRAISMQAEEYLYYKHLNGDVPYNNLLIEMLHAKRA
Nuclear receptor coactivator 1 (Homo sapiens), sequence (Q15788 whole entry, looked up, the tested form may be a part): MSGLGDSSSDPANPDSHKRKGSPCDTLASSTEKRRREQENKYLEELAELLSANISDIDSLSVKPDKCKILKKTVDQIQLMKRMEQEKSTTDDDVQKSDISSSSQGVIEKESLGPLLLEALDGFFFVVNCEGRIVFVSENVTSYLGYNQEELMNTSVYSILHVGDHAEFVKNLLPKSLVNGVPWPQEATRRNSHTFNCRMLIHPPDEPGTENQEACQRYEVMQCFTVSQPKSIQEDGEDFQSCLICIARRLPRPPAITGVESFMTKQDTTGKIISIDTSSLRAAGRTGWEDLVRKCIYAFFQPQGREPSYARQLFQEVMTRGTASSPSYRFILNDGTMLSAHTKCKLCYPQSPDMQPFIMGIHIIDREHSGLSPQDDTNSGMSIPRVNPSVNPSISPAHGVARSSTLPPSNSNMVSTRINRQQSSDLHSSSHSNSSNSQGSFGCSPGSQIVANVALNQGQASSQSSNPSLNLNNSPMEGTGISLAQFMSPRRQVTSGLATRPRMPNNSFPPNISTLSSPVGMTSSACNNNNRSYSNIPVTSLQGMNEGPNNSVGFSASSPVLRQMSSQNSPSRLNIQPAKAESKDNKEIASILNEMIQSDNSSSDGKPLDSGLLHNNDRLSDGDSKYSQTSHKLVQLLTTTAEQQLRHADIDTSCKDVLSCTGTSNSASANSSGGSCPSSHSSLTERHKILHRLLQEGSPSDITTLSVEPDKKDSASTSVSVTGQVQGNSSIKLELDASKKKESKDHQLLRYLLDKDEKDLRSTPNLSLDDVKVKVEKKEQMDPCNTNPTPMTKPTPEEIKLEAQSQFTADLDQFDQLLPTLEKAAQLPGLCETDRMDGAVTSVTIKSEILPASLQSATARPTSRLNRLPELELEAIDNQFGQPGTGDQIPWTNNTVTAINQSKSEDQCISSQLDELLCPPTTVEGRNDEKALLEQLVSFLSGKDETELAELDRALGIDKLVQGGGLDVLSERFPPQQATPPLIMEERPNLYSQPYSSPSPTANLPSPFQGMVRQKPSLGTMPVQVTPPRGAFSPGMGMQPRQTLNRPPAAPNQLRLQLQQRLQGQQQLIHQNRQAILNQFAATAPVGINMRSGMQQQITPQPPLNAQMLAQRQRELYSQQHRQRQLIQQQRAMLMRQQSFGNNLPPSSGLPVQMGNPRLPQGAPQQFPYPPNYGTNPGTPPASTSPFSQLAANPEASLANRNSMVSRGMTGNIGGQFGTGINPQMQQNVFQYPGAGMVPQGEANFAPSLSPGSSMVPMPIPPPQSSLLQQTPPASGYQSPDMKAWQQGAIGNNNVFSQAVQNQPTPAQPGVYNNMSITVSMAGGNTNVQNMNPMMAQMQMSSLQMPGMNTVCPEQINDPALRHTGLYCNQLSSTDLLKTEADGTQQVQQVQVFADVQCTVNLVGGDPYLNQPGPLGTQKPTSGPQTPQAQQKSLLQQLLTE

Regarding `COc1ccc(CC(=O)Nc2cccc(S(=O)(=O)N3CCCCCC3)c2)cc1OC`, the inhibition is -18.9% in test [1]; 33% (active) in test [2]; 20.2% in test [3]; 65.6% (active) in test [4]; 53.4% (active) in test [5]; 49.3% (active) in test [6].
On to `CCCCCCCCCCOC(=O)Cn1c(COc2ccccc2C)[n+](C)c2ccccc21`, for which the inhibition is -8.25% in test [1]; 6.65% in test [2]; -2.25% in test [3]; 42.2% (active) in test [4]; 38.4% in test [5]; 38.9% (active) in test [6].
For `COc1ccccc1NS(=O)(=O)c1cccc(C(=O)NC2CCN(Cc3ccccc3)CC2)c1`, the inhibition is -19.5% in test [1]; 26.4% (active) in test [2]; 26.2% in test [3]; 60.4% (active) in test [4]; 65.3% (active) in test [5]; 48.3% (active) in test [6].
Regarding `Brc1ccc2c(c1)-c1ccccc1C1=NCCN12`, the inhibition in test [1] is -49.1%; in test [2], 40.9% (active); in test [3], 39% (active); in test [4] it was 104% (active); in test [5], 75.8% (active); in test [6], 71.6% (active).
Consider `CCN(CC)S(=O)(=O)c1cc(NC(=O)CNc2cccc(S(=O)(=O)N3CCCC3)c2)ccc1C`, for which the inhibition in test [1] was -4.32%; in test [2] it was 32.8% (active); in test [3] it was 21.6%; in test [4], 61.7% (active); in test [5], 54.9% (active); in test [6] it was 49.1% (active).
Regarding `Cc1cccc(-n2c(CNC(=O)c3ccccc3)nnc2SCC(=O)Nc2nccs2)c1`, the inhibition in test [1] is -8.14%; in test [2], 4.71%; in test [3] it was 10.2%; in test [4], 10.1%; in test [5], 17.1%; in test [6] it was 3.06%.
Take `Cc1ccc2occ(/C=N/NC(=O)c3ccccc3O)c(=O)c2c1`: the inhibition was 5.51% in test [1]; 13.2% in test [2]; 14.5% in test [3]; 3.45% in test [4]; 2% in test [5]; 25% in test [6].
For `CN(Cc1ccccc1)C(=O)c1ccc(NC(=O)Cc2ccc(NC(=O)C3CCCN(C(=O)CCc4ccccc4)C3)cc2)cc1` (centres undefined), the inhibition is -11.5% in test [1]; 37.6% (active) in test [2]; 29% (active) in test [3]; 62.2% (active) in test [4]; 64.3% (active) in test [5]; 55.8% (active) in test [6].
For the molecule `CC1(C)CC(N2CCCC2)=CC(=[N+]2CCCC2)C1`, the inhibition was 2.13% in test [1]; 23.9% in test [2]; 12% in test [3]; 62% (active) in test [4]; 55.2% (active) in test [5]; 51.4% (active) in test [6].
In the case of `CN(C(=O)c1cccc(NC(=O)Cc2ccc(NC(=O)C3CCCN(C(=O)CCc4ccccc4)C3)cc2)c1)C1CCCCC1` (centres undefined), the inhibition in test [1] was 6.53%; in test [2], 28% (active); in test [3], 24.3%; in test [4], 49.4% (active); in test [5] it was 48.5% (active); in test [6], 45.2% (active).
On to `CCCCCCCCNc1ncnc2ccccc12`, for which the inhibition was -40.4% in test [1]; 29.4% (active) in test [2]; 22.2% in test [3]; 63.7% (active) in test [4]; 56.2% (active) in test [5]; 63.4% (active) in test [6].
For the molecule `CN(C)CCNc1ccc2ncn3c4ccc(O)cc4c(=O)c1c23`, the inhibition in test [1] is 23.2%; in test [2], 52.9% (active); in test [3] it was 49.3% (active); in test [4], 81.6% (active); in test [5], 80.5% (active); in test [6] it was 79.9% (active).
Consider `CC(=O)Nc1ccc(Nc2c3ccccc3nc3ccccc23)cc1`, for which the inhibition in test [1] is 22.8%; in test [2], 39.4% (active); in test [3] it was 62.5% (active); in test [4] it was 106% (active); in test [5], 69.6% (active); in test [6], 72.8% (active).
Turning to `Cc1ccc(Oc2ccc(OCC(=O)Nc3ccncc3)cc2)cc1`, the inhibition in test [1] was -33.1%; in test [2] it was 41.3% (active); in test [3] it was 35.7% (active); in test [4], 79.2% (active); in test [5], 70.5% (active); in test [6] it was 51% (active).
Regarding `COc1ccc(NC(=O)C2Cc3c(-c4cccc(C(C)=O)c4)ccnc3O2)cc1OC` (centres undefined), the inhibition in test [1] is -17.4%; in test [2], 19.6%; in test [3], 44% (active); in test [4], 59% (active); in test [5] it was 72% (active); in test [6] it was 48.8% (active).
Take `Clc1ccc(-c2nnc(CSc3nnc(-c4cccs4)n3Cc3ccccc3)o2)cc1`: the inhibition in test [1] is -0.02%; in test [2], 30.5% (active); in test [3], 5.56%; in test [4], 51.7% (active); in test [5], 48.9% (active); in test [6], 41.6% (active).
Regarding `COc1cccc2c1C(=O)c1c(O)c3c(c(O)c1C2=O)C[C@@](O)(C(=O)CO)C[C@@H]3OC1CC(N)C(O)C(C)O1` (some centres undefined), the inhibition was -127% in test [1]; 71.4% (active) in test [2]; -14.6% in test [3]; 87.5% (active) in test [4]; 70.6% (active) in test [5]; 82.6% (active) in test [6].
Regarding `O=C(N/N=C/c1ccc(O)cc1)c1ccc(COc2cc(Cl)ccc2Cl)o1`, the inhibition was -2.22% in test [1]; 30.3% (active) in test [2]; 22.3% in test [3]; 42.3% (active) in test [4]; 47.1% (active) in test [5]; 57.9% (active) in test [6].
`CCN(CC)CCn1nc2c3c(cccc3c1=O)-c1ccccc1-2`: the inhibition was 28.6% in test [1]; 54.7% (active) in test [2]; 54.2% (active) in test [3]; 84.5% (active) in test [4]; 80.1% (active) in test [5]; 79.5% (active) in test [6].
